Results published in PubChem BioAssay (NCI).
Compounds without any hit were thinned out: in the full panel of roughly 79,000, 15% have a hit. Calls of active or inactive are those of the source. Rule as the data show it: active = growth inhibition above about 70%; inactive = the rest.

How the values were obtained:
[1] = NCI Yeast Anticancer Drug Screen. Data for the rad52 strain (AID 147);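 also: 0% = growth of vehicle-treated control cultures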; details: S. cerevisiae rad52 mutant growth inhibition, active compounds read high
How it was run: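 Genetically altered yeast (DNA damage repair defect) treated with compound; inhibition calculated relative to vehicle.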

[2] = NCI Yeast Anticancer Drug Screen. Data for the wt1 strain (AID 149);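 also: 0% = growth of vehicle-treated wt1 cultures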; details: S. cerevisiae wt1 strain (SPY 50644) growth inhibition, active compounds read high
How it was run: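 Yeast wt1 strain exposed to compounds; growth inhibition measured relative to vehicle-treated controls.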

[3] = NCI Yeast Anticancer Drug Screen. Data for the rad50EPP+ strain (AID 151);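 also: 0% = growth of vehicle-treated control cultures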; details: S. cerevisiae rad50 mutant strain, active compounds read high
How it was run: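 Strain rad50EPP+; compound exposure; % growth inhibition vs vehicle.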

[4] = NCI Yeast Anticancer Drug Screen. Data for the mgt1 strain (AID 153); details: S. cerevisiae mgt1 mutant growth inhibition, active compounds read high
How it was run: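 Read-out: yeast growth inhibition vs vehicle control. Strain mgt1, drawn from a panel altered in DNA damage repair or cell cycle control.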

[5] = NCI Yeast Anticancer Drug Screen. Data for the rad50 strain (AID 155);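 also: 0% = growth of vehicle-only cultures of the same strain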; details: S. cerevisiae rad50 strain growth inhibition, active compounds read high
How it was run: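 Yeast carrying a defined DNA repair defect were exposed to test compounds, and growth was compared with vehicle-treated controls to give percent inhibition.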

[6] = NCI Yeast Anticancer Drug Screen. Data for the mec2-1 strain (AID 157); details: S. cerevisiae mec2-1 strain, active compounds read high
How it was run: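 Cells of the genetically defined mec2-1 yeast strain are incubated with test compound. Inhibition of growth is calculated against vehicle-treated controls.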

[7] = NCI Yeast Anticancer Drug Screen. Data for the rad14 strain (AID 159);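 also: 0% = growth of vehicle-treated control cultures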; details: S. cerevisiae rad14 strain growth inhibition, active compounds read high
How it was run: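 Yeast cells carrying a defined DNA-repair defect were exposed to compounds, and growth inhibition was calculated relative to vehicle-treated control cultures.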

[8] = NCI Yeast Anticancer Drug Screen. Data for the sgs1 mgt1 strain (AID 161);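 also: 0% = growth of cultures given vehicle only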; details: S. cerevisiae sgs1 mgt1 strain, active compounds read high
How it was run: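 Mutant yeast exposed to compound; growth scored against vehicle-only wells.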

[9] = NCI Yeast Anticancer Drug Screen. Data for the CLN2oe strain (AID 163);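 also: 0% = growth of vehicle-only control cultures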; details: S. cerevisiae CLN2oe strain, active compounds read high
How it was run: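 Strain altered in cell-cycle control, incubated with compound; growth compared to solvent-treated controls.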

[10] = NCI Yeast Anticancer Drug Screen. Data for the cln2 rad14 strain (AID 165);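 also: 0% = growth equal to vehicle treated cultures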; details: S. cerevisiae cln2 rad14 strain, active compounds read high
How it was run: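 The screen exposed genetically defined yeast (cln2 rad14) to test compounds and scored growth inhibition relative to vehicle-treated controls.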

[11] = NCI Yeast Anticancer Drug Screen. Data for the bub3 strain (AID 167); details: S. cerevisiae bub3 mutant strain, active compounds read high
How it was run: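 Compounds were applied to a genetically altered yeast strain carrying a cell-cycle control defect. Growth inhibition was scored against vehicle-treated controls.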

[12] = NCI Yeast Anticancer Drug Screen. Data for the wt2 strain (AID 169);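 also: 0% = growth of vehicle-treated yeast cultures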; details: S. cerevisiae wt2 strain growth inhibition, active compounds read high
How it was run: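 Steps: yeast strain treated with compound; growth recorded; inhibition calculated relative to cultures given vehicle alone.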

[13] = NCI Yeast Anticancer Drug Screen. Data for the mlh1 strain (AID 171);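 also: 0% = growth of vehicle-treated control cultures of the same strain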; details: S. cerevisiae mlh1 strain growth inhibition, active compounds read high
How it was run: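 Yeast screen: mutant strain plus compound, growth scored against vehicle control wells.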

[14] = NCI Yeast Anticancer Drug Screen. Data for the sgs1 strain (AID 173);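 also: 0% = growth of vehicle-only control cultures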; details: S. cerevisiae sgs1 mutant, active compounds read high
How it was run: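 Inhibition of yeast growth served as the measure. The mutant strain was treated with each compound, and growth was normalised to cultures receiving vehicle alone.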

[15] = NCI Yeast Anticancer Drug Screen. Data for the mlh1 rad18 strain (AID 175); details: S. cerevisiae mlh1 rad18 strain growth inhibition, active compounds read high
How it was run: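 Compound-treated yeast growth, normalised to vehicle controls. Strain bears defined DNA repair mutations.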

[16] = NCI Yeast Anticancer Drug Screen. Data for the rad18 strain (AID 177); details: S. cerevisiae rad18 mutant growth inhibition, active compounds read high
How it was run: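 Inhibition values reflect reduced yeast growth compared with vehicle-treated controls, using a strain engineered with a DNA damage repair defect.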

[17] = at 5.0 µM (retest, dose inferred, filed as 0.5)
[18] = at 50.0 µM (retest, dose inferred, filed as 5.0)

Measured: growth inhibition

CCS(=O)(=O)[O][Sn]([CH2]C)([CH2]C)[O]S(=O)(=O)CC
inactive: [1]; at 1.2 µM -49% | [1]; at 3.7 µM -43% | [1]; at 11.0 µM -29% | [1]; at 33.0 µM -15% | [1]; at 100.0 µM 50% | [2]; at 1.2 µM -47% | [2]; at 3.7 µM -43% | [2]; at 11.0 µM -39% | [2]; at 33.0 µM -25% | [2]; at 100.0 µM 61% | [3]; at 1.2 µM -47% | [3]; at 3.7 µM -43% | [3]; at 11.0 µM -51% | [3]; at 33.0 µM -33% | [3]; at 100.0 µM -35% | [4]; at 1.2 µM -3% | [4]; at 3.7 µM -1% | [4]; at 11.0 µM 1% | [4]; at 33.0 µM 18% | [4]; at 100.0 µM 61% | [5]; at 1.2 µM -4% | [5]; at 3.7 µM -19% | [5]; [17] 21% | [5]; at 11.0 µM 2% | [5]; at 33.0 µM -14% | [5]; [18] 68% | [5]; at 50.0 µM 48.5% | [5]; at 100.0 µM 56% | [6]; at 1.2 µM -5% | [6]; at 3.7 µM 3% | [6]; [17] 6% | [6]; at 11.0 µM 3% | [6]; at 33.0 µM 23% | [6]; at 100.0 µM 69% | [7]; at 1.2 µM -2% | [7]; at 3.7 µM 4% | [7]; at 11.0 µM 4% | [7]; at 33.0 µM 10% | [7]; at 100.0 µM 34% | [8]; [17] 15% | [8]; [18] 69% | [8]; at 50.0 µM 42.2% | [9]; at 1.2 µM -18% | [9]; at 3.7 µM -45% | [9]; at 11.0 µM -33% | [9]; at 33.0 µM -35% | [9]; at 100.0 µM 54% | [10]; [17] 2% | [10]; [18] 32% | [10]; at 50.0 µM 67% | [11]; at 1.2 µM -5% | [11]; at 3.7 µM -9% | [11]; [17] 1% | [11]; at 11.0 µM -8% | [11]; at 33.0 µM -1% | [11]; at 50.0 µM 55.7% | [11]; at 100.0 µM 55% | [12]; at 1.2 µM -32% | [12]; at 3.7 µM -21% | [12]; at 11.0 µM -26% | [12]; at 33.0 µM -4% | [13]; at 1.2 µM 1% | [13]; at 3.7 µM 5% | [13]; at 11.0 µM 16% | [13]; at 33.0 µM 28% | [13]; at 100.0 µM 52% | [14]; at 1.2 µM -4% | [14]; at 3.7 µM -9% | [14]; at 11.0 µM -3% | [14]; at 33.0 µM 7% | [14]; at 100.0 µM 51% | [15]; [17] 44% | [15]; at 50.0 µM 59.6% | [16]; at 1.2 µM -29% | [16]; at 3.7 µM -25% | [16]; at 11.0 µM -17% | [16]; at 33.0 µM -16% | [16]; at 100.0 µM 52%
active: [6]; [18] 85% | [6]; at 50.0 µM 77% | [11]; [18] 72% | [12]; at 100.0 µM 77% | [15]; [18] 87%
